Screening results (PubChem)
SARS PLP yeast = blocks SARS-CoV papain-like protease in a yeast assay; S. cerevisiae expressing SARS-CoV PLpro, growth rescue; Potency, µM (series often up to 32.9 µM), usual class: activators; 330,000 compounds, 0.19% hits; AID 485353; calls by dose curve; further: nearly all actives have a fitted effect of over 55% in size
AMA1 RON2 block = disrupts binding of P. falciparum AMA1 to RON2; 360,000 compounds, 0.2% hits; AlphaScreen AMA1-biotinylated RON2 peptide binding; Potency, µM (top dose mostly 58.2 µM), actives largely listed as inhibitors; further: nearly all actives have a fitted effect of over 45% in size
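AMA1 (3D7) with his tag at 25 nM final met compounds first, then biotinylated RON2 peptide at 25 nM; detection used donor plus acceptor beads, 10 µg/mL apiece, read by AlphaScreen after 30 min at room temperature.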
CHX counter = counter-screen for Shiga toxin inhibitors: cycloheximide protein synthesis inhibition | 300,000 compounds, 12% hits | AID 2314 | cell reporter, cycloheximide protein synthesis inhibition counterscreen | max response, %; in the data active means max response mostly above about 13%, no sharp cut-off; inactive means mostly below about 14%; further: read at 38.3 µM for the half of the compounds with a filed dose
AmpC no deterg = AmpC beta-lactamase inhibition without detergent | P00811 | AmpC nitrocefin hydrolysis, absorbance 480 nm, 0.0001% Triton | Potency, µM (doses to about 57.1 µM), most hits filed as inhibitors | 330,000 compounds, 0.52% hits | AID 485341; further: nearly all actives have a fitted effect of over 20% in size
Target sequence (P00811 whole entry, looked up): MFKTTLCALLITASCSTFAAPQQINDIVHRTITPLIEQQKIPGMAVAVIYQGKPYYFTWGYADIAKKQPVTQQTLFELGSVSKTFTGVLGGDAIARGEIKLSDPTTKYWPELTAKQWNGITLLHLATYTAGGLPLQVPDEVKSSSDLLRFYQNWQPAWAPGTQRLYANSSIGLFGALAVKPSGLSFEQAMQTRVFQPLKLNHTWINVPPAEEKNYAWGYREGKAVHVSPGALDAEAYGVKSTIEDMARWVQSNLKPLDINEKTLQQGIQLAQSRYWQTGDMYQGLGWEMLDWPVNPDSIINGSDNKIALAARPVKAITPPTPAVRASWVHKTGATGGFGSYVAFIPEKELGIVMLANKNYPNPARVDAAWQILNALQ
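AmpC (5.3 nM in the dispensed reagent) in 20 mM phosphate pH 7.0 with 0.01% (detergent screen) or 0.0001% Triton X-100 was preincubated with compounds for 15 min at room temperature. Nitrocefin was then added from an 800 uM solution, and hydrolysis was followed at 480 nm.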
Shiga inhibitor = Shiga toxin inhibition. 290,000 compounds, 9.2% hits. inhibition, % at 38.7 µM. Vero cells, Shiga toxin protein synthesis inhibition reporter; in the data active means inhibition mostly above about 28%, no sharp cut-off; inactive means mostly below about 43%
AmpC inh detg = AmpC beta-lactamase inhibition with detergent present | 370,000 compounds, 0.041% hits | AmpC hydrolysis of nitrocefin, absorbance 480 nm, 0.01% Triton | Potency, µM (series often up to 114 µM), usual class: inhibitors | P00811; further: nearly all actives have a fitted effect of over 25% in size
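AmpC (5.3 nM in the dispensed reagent) in 20 mM phosphate pH 7.0 with 0.01% (detergent screen) or 0.0001% Triton X-100 was preincubated with compounds for 15 min at room temperature. Nitrocefin was then added from an 800 uM solution, and hydrolysis was followed at 480 nm.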
Each line names hits and unclear results; the compound was inactive in the other large screens. The entries come from a sample that favours hits as a whole. Unless noted, the call rests on the fitted dose curve; in most records, active means well fitted curve in the direction sought with a large enough effect; inconclusive means small, poorly fitted or top-dose-only effect, or another doubt; inactive means no such curve, though single readings can be large; an effect the other way counts as inactive or inconclusive.

Cc1ccc2[nH]c3ccccc3c(=O)c2c1	CHX counter 28, Shiga inhibitor 48, AmpC inh detg inconclusive
Cc1cccc(Cn2c(NCC(C)O)nc3c2c(=O)n(C)c(=O)n3C)c1 (stereo not given)	none
O=C(N/N=C1\CC2CC=CC12)c1ccc(COc2ccccc2)cc1 (stereo not given)	none
O=C(/C=C/NNC(=O)c1ccccc1)c1ccc(Br)cc1	CHX counter 47, Shiga inhibitor 71, AmpC inh detg inconclusive
CC(=O)NCCOc1cccc2cccnc12	none
O=C(NNC(=O)c1ccc(Cl)cc1Cl)c1cnccn1	none
COc1ccc(C=C2Cc3ccccc3C2=O)cc1	none (no result: SARS PLP yeast, CHX counter, AmpC no deterg, Shiga inhibitor, AmpC inh detg)
C(=N\Nc1ccccn1)/c1ccc2c(c1)OCCO2	CHX counter 35, Shiga inhibitor 33
CN(C)c1ccc(C(CNS(=O)(=O)c2ccc(F)c(F)c2)c2c[nH]c3ccccc23)cc1 (stereo not given)	AMA1 RON2 block 14µM
CSc1nnc(NC(=O)c2ccc3c(c2)OCO3)s1	CHX counter 48, Shiga inhibitor 69
CCOc1ccccc1-c1nc(-c2cc3ccc(C)cc3[nH]c2=O)no1	AmpC inh detg inconclusive
CCc1ccc(NC(=O)c2cc(S(=O)(=O)N3CCCCC3)c[nH]2)cc1	none (no result: SARS PLP yeast, AMA1 RON2 block, CHX counter, AmpC no deterg, Shiga inhibitor)
COc1ccc(-c2cn3cc(Cl)ccc3n2)cc1OC	CHX counter 21, Shiga inhibitor 92
COC(=O)C1CCN(c2cc(=O)n(C3CCCCC3)c(=O)[nH]2)CC1	none
O=C(NC1CC1)C1=C[C@H](C2CCCCC2)C[C@H](OCc2ccc(CO)cc2)O1	CHX counter 13, Shiga inhibitor 35
CCn1cc(Br)c(C(=O)Nc2ccccc2C(=O)OC)n1	none
CCCCNS(=O)(=O)c1ccc2nc(-c3cccnc3)cc(C(=O)NCCCOCC)c2c1	none (no result: AMA1 RON2 block)
CCc1ccc(NC(=O)CC2C(=O)N(c3cccc(OC)c3)C(=O)N2CCOC)cc1 (stereo not given)	none
COC(=O)c1sc2nc(C)cc(C)c2c1N	none
CCOc1ccc2oc(C(=O)Nc3ccc4c(c3)OCO4)c(C)c2c1	CHX counter 25, Shiga inhibitor 106
CN(Cc1ccccc1F)C(=O)CCCNC(=O)c1ccc(Cl)cc1	none
O=C(C[n+]1cn(C(F)F)c2ccccc21)c1ccc(OC(F)F)cc1	CHX counter 28.6, Shiga inhibitor 61.3
O=C(NCCc1ccccc1)c1ccc2c(c1)N(Cc1ccc(F)cc1)C(=O)c1ccccc1S2	none (no result: SARS PLP yeast, AMA1 RON2 block, CHX counter, AmpC no deterg, Shiga inhibitor)
CCCC(C)NC(=O)c1ccc(OCc2ccc(Cl)cc2)c(OC)c1 (stereo not given)	SARS PLP yeast inconclusive, AmpC inh detg inconclusive
COc1ccc(C(=O)NCC(=O)NCC(=O)OCC(=O)c2cccs2)cc1	none
CCOc1ccc(/C=N/NC(=O)c2ccc(CSc3nc4ccccc4[nH]3)cc2)cc1	CHX counter 20.7, Shiga inhibitor 43.3
O=C1NC(c2cccnc2)Nc2sc3c(c21)CCCC3 (stereo not given)	CHX counter 33, Shiga inhibitor 61, AmpC inh detg inconclusive
CCCC(=O)Oc1ccc(-c2nccc(C(OC)OC)n2)cc1	Shiga inhibitor 52
CCN1CCCC1CNC(=O)c1cc([N+](=O)[O-])c(N(C)C)cc1OC (stereo not given)	none
CCOC(=O)N1CCN(C(=O)c2cc(COc3ccc(Cl)cc3OC)on2)CC1	none
COc1cc(NC(=O)c2ccc3c(c2)OCCO3)ccc1NC(=O)c1cccs1	CHX counter 22
C[C@H](NC(=O)c1ccccc1Cl)C(=O)OCC(=O)N1CC2(C)CC1CC(C)(C)C2 (stereo not given in full)	CHX counter 12
CNc1ccccc1C(=O)OCC(=O)c1ccc(F)cc1	CHX counter 80, Shiga inhibitor 122
CCS(=O)(=O)C1=NN2C(=N)/C(=C\c3ccc(OS(=O)(=O)c4ccccc4)cc3)C(=O)N=C2S1	CHX counter 33
Cn1c(C(=O)OC(C(=O)NC2CCCC2)c2ccncc2)cc2sccc21 (stereo not given)	none
Cc1csc(NC(=O)C2=NN(c3ccccc3)C(=O)CC2)n1	none
COC(=O)c1ccc(C(=O)OC)c(NC(=O)Nc2ccc3c(c2)OCO3)c1	CHX counter 24.6, Shiga inhibitor 61.7
Cc1ccc(/C(O)=C2/C(=O)C(=O)N(Cc3cccnc3)C2c2ccccn2)cc1 (stereo not given)	none
O=C(COc1ccccc1C(=O)N/N=C\c1ccc(O)c(O)c1)N/N=C/c1ccc(O)c(O)c1	AMA1 RON2 block inconclusive, AmpC no deterg 39.8µM, AmpC inh detg inconclusive
CCCCn1c(N)c(N(CCC(C)C)C(=O)c2[nH]c(C)c(C(=O)OCC)c2C)c(=O)[nH]c1=O	none (no result: CHX counter, Shiga inhibitor)
